Drawing on PubChem BioAssay (NCI), this text covers growth inhibition for 37 compounds.

This is part of a sample that, as a whole, favours compounds with a hit. Of some 79,000 tested, about 15% had one in any assay. Unmarked numbers belong to inactive results. Calls of active or inactive are those of the source. Cut-off read from the data, not from the text of the source: active = growth inhibition above about 70%; inactive = the rest.

Experiment [1] can be described thus: NCI Yeast Anticancer Drug Screen. Data for the rad50 strain (AID 155).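 Note: 0% = growth of vehicle-only cultures of the same strain.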 The settings on record: S. cerevisiae rad50 strain growth inhibition; at 50.0 µM; stronger effect = higher value. In a few lines:
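Vehicle-treated cultures provide the reference for the growth inhibition reported for compound-exposed, repair-deficient yeast.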

The nature of experiment [2]: NCI Yeast Anticancer Drug Screen. Data for the mec2-1 strain (AID 157). The following applies: S. cerevisiae mec2-1 strain, at 50.0 µM, stronger effect = higher value. The essentials: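 Each compound was tested on mec2-1 yeast, a strain altered in DNA damage repair or cell cycle control. Growth inhibition is reported relative to vehicle.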
Experiment [3] in a line: NCI Yeast Anticancer Drug Screen. Data for the sgs1 mgt1 strain (AID 161).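 Note: 0% = growth of cultures given vehicle only.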 The following applies: S. cerevisiae sgs1 mgt1 strain, at 50.0 µM, stronger effect = higher value. The essentials: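 Genetically altered yeast, compound exposure, growth inhibition relative to vehicle.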
A short description of experiment [4]: NCI Yeast Anticancer Drug Screen. Data for the cln2 rad14 strain (AID 165).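 Note: 0% = growth equal to vehicle treated cultures.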 The following applies: S. cerevisiae cln2 rad14 strain, at 50.0 µM, stronger effect = higher value. The essentials: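 Test compounds were added to cln2 rad14 yeast cultures; inhibition of growth was then determined by comparison with vehicle treatment.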
Experiment [5] can be described thus: NCI Yeast Anticancer Drug Screen. Data for the bub3 strain (AID 167). The settings on record: S. cerevisiae bub3 mutant strain, at 50.0 µM, stronger effect = higher value. The essentials: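 Mutant yeast screening strain plus compound; vehicle-treated cultures serve as the 0% inhibition reference.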
Experiment [6] in a line: NCI Yeast Anticancer Drug Screen. Data for the mlh1 rad18 strain (AID 175). The settings on record: S. cerevisiae mlh1 rad18 strain growth inhibition; at 50.0 µM; stronger effect = higher value. The essentials: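 Inhibition values reflect reduced growth of mutant yeast versus vehicle-treated controls following compound exposure; the mutations affect DNA damage repair.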

For `CCC(=O)NC(OCC1(CC)COC1)(C(F)(F)F)C(F)(F)F`, the growth inhibition is -8.6% in experiment [1]; -10.8% in experiment [2]; -37.1% in experiment [3]; 2.75% in experiment [4]; -11.5% in experiment [5]; -13.2% in experiment [6].

In the case of `Cc1occc1C(=S)Nc1ccc(Cl)c(OCC(=O)OC(C)(C)C)c1`, the growth inhibition in experiment [1] is 49%; in experiment [2], 50.6%; in experiment [3], 49.2%; in experiment [4], 40.2%; in experiment [5] it was 46.6%; in experiment [6], 38.9%.

With `COC(=O)CC1C2(C)C3=C(C)C(c4ccoc4)CC3OC2C2OC(=O)C3(C)C=CC(=O)C1(C)C23` (configuration not stated), the growth inhibition in experiment [1] was 85% (active); in experiment [2] it was 84.2% (active); in experiment [3] it was 79.2% (active); in experiment [4], 81% (active); in experiment [5], 82% (active); in experiment [6], 90.3% (active).

With `O=C(O)CCSc1ccc([N+](=O)[O-])cc1`, the growth inhibition in experiment [1] is -7.3%; in experiment [2], -18.6%; in experiment [3], -4.75%; in experiment [4], -44.1%; in experiment [5], -11.5%; in experiment [6], 52.6%.

In the case of `C=CCOc1cc2c(cc1Cc1ccc3c(c1)OCO3)OCO2`, the growth inhibition is -6.85% in experiment [1]; -7.75% in experiment [2]; -7.9% in experiment [3]; 9.25% in experiment [4]; 7.5% in experiment [5]; -3.05% in experiment [6].

For the compound `CN(C)c1ccc(S(=O)c2ccc(N(C)C)cc2)cc1`, the growth inhibition is -30.4% in experiment [1]; -27.9% in experiment [2]; -44.9% in experiment [3]; -4.75% in experiment [4]; -48.4% in experiment [5]; -35% in experiment [6].

As to `S=C1N(c2ccc(Br)cc2)C2=Nc3ccccc3SC(=C2N=Nc2ccccc2)N1c1ccc(Cl)cc1`, the growth inhibition was -13.6% in experiment [1]; 20.9% in experiment [2]; -8.8% in experiment [3]; 14.5% in experiment [4]; -1.15% in experiment [5]; -3% in experiment [6].

Regarding `CN1C=CC(=Cc2ccccc2)C=C1`, the growth inhibition was 3.3% in experiment [1]; 5.85% in experiment [2]; -6.45% in experiment [3]; -25% in experiment [4]; -10.8% in experiment [5]; 1.4% in experiment [6].

For the compound `NCCCCC(N)C(=O)NC1C(CO)OC(n2cnc3c(N)ncnc32)C1O` (configuration not stated), the growth inhibition was 31.9% in experiment [1]; 13.2% in experiment [2]; 7.55% in experiment [3]; 14.3% in experiment [4]; 5.75% in experiment [5]; 30.1% in experiment [6].

For `CC(C)c1ccc(OC(=O)N(c2ccccc2)c2ccccc2)cc1`, the growth inhibition was 12.4% in experiment [1]; 15% in experiment [2]; -5.35% in experiment [3]; 3.5% in experiment [4]; -1.6% in experiment [5]; -2.8% in experiment [6].

For `COC(=O)C(c1ccccc1)S(=O)(=O)c1ccccc1` (configuration not stated), the growth inhibition was -2.75% in experiment [1]; -13.3% in experiment [2]; 3.6% in experiment [3]; -2.75% in experiment [4]; -21.4% in experiment [5]; -5.5% in experiment [6].

For the compound `Cc1ccc(S(=O)(=O)c2c(N)c3nc4ccccc4n3c3nc4ccccc4nc23)cc1`, the growth inhibition is 21.4% in experiment [1]; -10.3% in experiment [2]; -5.2% in experiment [3]; 25.7% in experiment [4]; -0.45% in experiment [5]; 13.1% in experiment [6].

As for `O=C(O)CCCc1ccc(Oc2ccccc2)cc1`, the growth inhibition was -6.05% in experiment [1]; -15.3% in experiment [2]; 22% in experiment [3]; -8.85% in experiment [4]; -5% in experiment [5]; -6.6% in experiment [6].

Consider `Ic1ccc(N=Cc2cccs2)cc1`, for which the growth inhibition is 5.1% in experiment [1]; -1.85% in experiment [2]; 21.6% in experiment [3]; 6.8% in experiment [4]; 10.8% in experiment [5]; 21.8% in experiment [6].

As for `Cc1ccc(CCS(=O)(=O)N=[N+]=[N-])cc1`, the growth inhibition in experiment [1] was 1.45%; in experiment [2], -11.8%; in experiment [3] it was -8.95%; in experiment [4], -53.8%; in experiment [5], -20%; in experiment [6], -3.4%.

Regarding `CCOC(=O)C(CC)N1C(=O)c2ccccc2S1(=O)=O` (configuration not stated), the growth inhibition was -16.1% in experiment [1]; -10.5% in experiment [2]; -12.4% in experiment [3]; 48.2% in experiment [4]; 33.5% in experiment [5]; -12.6% in experiment [6].

Consider `Cc1ccc(SSCC(O)C(O)CSSc2ccc(C)cc2)cc1` (configuration not stated), for which the growth inhibition is 11.6% in experiment [1]; -18.6% in experiment [2]; -30.6% in experiment [3]; 21.8% in experiment [4]; -5.6% in experiment [5]; 10.1% in experiment [6].

Regarding `CCCCOC(=O)c1ccc(NC(=O)Nc2ccc(SC)cc2)cc1`, the growth inhibition is -4.05% in experiment [1]; 1.8% in experiment [2]; 19.2% in experiment [3]; -8.75% in experiment [4]; 19.8% in experiment [5]; -13.1% in experiment [6].

In the case of `CCC1CN2CCc3cc(OC)c(OC)cc3C2CC12CO2` (configuration not stated), the growth inhibition in experiment [1] was -5.6%; in experiment [2] it was -21.3%; in experiment [3], 3.15%; in experiment [4] it was -2.5%; in experiment [5] it was 48.8%; in experiment [6], -36.1%.

In the case of `OCC1CC1c1ccccc1` (configuration not stated), the growth inhibition in experiment [1] was -4.75%; in experiment [2], -0.65%; in experiment [3], -6.4%; in experiment [4] it was 10.5%; in experiment [5] it was 10.7%; in experiment [6], 5.55%.

Turning to `O=C(Nc1ccccc1Cl)Nc1ccccc1Br`, the growth inhibition in experiment [1] is 16.8%; in experiment [2], 11.7%; in experiment [3] it was 14.7%; in experiment [4], 12.2%; in experiment [5], 6.8%; in experiment [6] it was -17.3%.

In the case of `N#CC(c1ccccc1)C(c1ccccc1)c1cccc2ccccc12` (configuration not stated), the growth inhibition was 12.2% in experiment [1]; 12.3% in experiment [2]; 5.7% in experiment [3]; -6.85% in experiment [4]; -3.3% in experiment [5]; 15.6% in experiment [6].

Turning to `CC(=O)OCC(=O)[C@H]1CC[C@@H]2[C@]1(C)CC=C1[C@]23C=C[C@]2(C[C@@H](OC(C)=O)CC[C@]12C)C1C(=O)OC(=O)C13` (some centres not stated), the growth inhibition in experiment [1] is -9.65%; in experiment [2] it was 3.4%; in experiment [3], -0.6%; in experiment [4], -8.35%; in experiment [5], 4.65%; in experiment [6], 26.9%.

Take `c1ccc(-c2nc3ccccc3nc2-c2ccc(Cc3ccc(-c4nc5ccccc5nc4-c4ccccc4)cc3)cc2)cc1`: the growth inhibition in experiment [1] was 39.5%; in experiment [2], 19.1%; in experiment [3], 15.4%; in experiment [4], 21.2%; in experiment [5] it was -6.5%; in experiment [6] it was 25.1%.

On to `O=C(O)c1ccn(-c2cccc(-n3ccc(C(=O)O)n3)n2)n1`, for which the growth inhibition in experiment [1] was -1.05%; in experiment [2], -17.1%; in experiment [3], 2.25%; in experiment [4], -47.7%; in experiment [5] it was -15.4%; in experiment [6] it was -7.1%.

`CCN(CC)C(=S)SCCC(N)=O`: the growth inhibition in experiment [1] is -12.4%; in experiment [2], -13.8%; in experiment [3], -2.8%; in experiment [4], 9.15%; in experiment [5], -1.25%; in experiment [6], -0.65%.

For `CCC(=O)Nc1cc(Cl)ccc1C`, the growth inhibition was 46.6% in experiment [1]; 31.4% in experiment [2]; 26.3% in experiment [3]; 23.4% in experiment [4]; 9.25% in experiment [5]; 26.3% in experiment [6].

For `O=C1CC2CC1C1CCCC21` (configuration not stated), the growth inhibition in experiment [1] was -32.5%; in experiment [2], -18.5%; in experiment [3], -56%; in experiment [4], -10.2%; in experiment [5], -31.4%; in experiment [6], -40.7%.

For the compound `O=C1OCc2c[n+]([O-])ccc21`, the growth inhibition was -17.4% in experiment [1]; -9.2% in experiment [2]; -6.85% in experiment [3]; -30.2% in experiment [4]; 0.65% in experiment [5]; 4.35% in experiment [6].

In the case of `O=c1[nH]c2cc(Cl)c([N+](=O)[O-])cc2c2ccccc12`, the growth inhibition in experiment [1] was 15.1%; in experiment [2], -7.35%; in experiment [3] it was 4.35%; in experiment [4], -42%; in experiment [5] it was -11.2%; in experiment [6], -0.25%.

On to `CCN(CC)C(=O)c1c2nc3c(C(=O)N(CC)CC)ccc(C)c3oc-2c(C)c(=O)c1N`, for which the growth inhibition was 24.6% in experiment [1]; 7.35% in experiment [2]; 7.85% in experiment [3]; 19.9% in experiment [4]; 0.9% in experiment [5]; 20.2% in experiment [6].

As for `CC1(C)OC2COC(CN(N=O)C(N)=O)C2O1` (configuration not stated), the growth inhibition is 15.2% in experiment [1]; -15.7% in experiment [2]; -8.15% in experiment [3]; -75% in experiment [4]; -17.4% in experiment [5]; 5.75% in experiment [6].

Consider `CC(=O)CC(=O)Nc1ccc(NC(=O)CC(C)=O)cc1`, for which the growth inhibition in experiment [1] was -13.5%; in experiment [2], -30.9%; in experiment [3], -21.1%; in experiment [4], -0.55%; in experiment [5], -23.5%; in experiment [6], -15.9%.

As for `CC1=CC(=O)OC(=O)/C1=C/c1ccc(N(C)C)cc1`, the growth inhibition in experiment [1] is -11.2%; in experiment [2], 33.8%; in experiment [3] it was -7.65%; in experiment [4], 19.7%; in experiment [5], 23%; in experiment [6], -9.4%.

With `CCCC(=O)NC(Nc1cc(C)ccn1)(C(=O)OCC)C(F)(F)F` (configuration not stated), the growth inhibition in experiment [1] was -4.85%; in experiment [2] it was 8.5%; in experiment [3] it was 9.1%; in experiment [4], 7.4%; in experiment [5] it was 15.8%; in experiment [6] it was -31.9%.

Regarding `CCCc1cc(C(=O)OC/C(C)=N/O)c2ccccc2n1`, the growth inhibition in experiment [1] was -8.15%; in experiment [2], 0.7%; in experiment [3], 11.3%; in experiment [4], -7.75%; in experiment [5], 24.6%; in experiment [6], 9.4%.

With `COc1ccc(C(=O)C(C(=O)C(=O)NCCCNC(=O)C(=O)C(C(=O)c2ccc(OC)cc2)c2ccc(OC)cc2)c2ccc(OC)cc2)cc1` (configuration not stated), the growth inhibition is -11.9% in experiment [1]; -25.6% in experiment [2]; -7.1% in experiment [3]; 13.8% in experiment [4]; -9.25% in experiment [5]; -10.7% in experiment [6].
